Compounds with a hit are over-represented: about 1.5% of the library has one in this group of screens.
Efflux pump mplx – inhibitors of Candida efflux pumps in yeast, primary screen, S. cerevisiae, Nile Red, multiplex; hit rate 0.44% among 330,000; inhibition, % at 10 µM; S. cerevisiae Candida pump triplex;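 active = plate passing quality check with inhibition over a set limit, or well fluorescence over plate mean plus 4 SD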;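 note: Nile Red retained in pooled yeast measured as flow cytometry median fluorescence; 0% = buffer negative control and 100% = Enniatin B positive control; higher means more Nile Red kept so more efflux inhibition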
HDAC3 inhib – HDAC3 deacetylase inhibitors, primary screen, biochemical, fluorescence, cell-free homogeneous; hit rate 0.15% among 320,000; Histone deacetylase 3 (Homo sapiens), O15379; recombinant HDAC3, fluorogenic peptide/trypsin coupled; AID 2718, 2010; inhibition, % at 8.3 µM; in the data active = inhibition above about 26%, passing the limit was not always enough; inconclusive = no clear call, values can overlap the other calls
PolyA inh – polyadenylation inhibitors in yeast reporter cells, primary screen, luminescence, S. cerevisiae; S. cerevisiae SKY197-pL101 polyadenylation reporter, beta-gal luminescence; efflux-impaired pdr1/pdr3 knockout yeast; score 100 = 6 SD above DMSO; activity score, % at 12 µM; hit rate 0.02% among 300,000;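 active = lowest replicate activity score at least 50, where 100 means six control SD above control mean; inconclusive = lowest score under 50 but half or more replicates reach 50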;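 note: yeast exposed to compound for 9 h at 30 °C; higher score means more reporter readthrough which indicates perturbed polyadenylation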
JMJD2C inh – inhibitors of GASC-1 histone demethylase, primary screen, biochemical, fluorescence, DELFIA europium; GST-JMJD2C(1-420) H3K9me3 demethylation; inhibition, % at 2.35 µM; Lysine-specific demethylase 4C (Homo sapiens), Q9H3R0; AID 2099, 2009; hit rate 0.069% among 330,000;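 active = more than half of a compound's replicate wells show inhibition beyond 50%, single wells judged on their own value; inconclusive = some, but no more than half, of replicates pass 50% inhibition; inactive = no replicate passes 50% inhibition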;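 note: signal counts dimethyl H3K9 product captured on neutravidin plate; 0% = median of DMSO wells and 100% = 0.3 times that DMSO median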
Target sequence (Q9H3R0 1-420 limits assumed): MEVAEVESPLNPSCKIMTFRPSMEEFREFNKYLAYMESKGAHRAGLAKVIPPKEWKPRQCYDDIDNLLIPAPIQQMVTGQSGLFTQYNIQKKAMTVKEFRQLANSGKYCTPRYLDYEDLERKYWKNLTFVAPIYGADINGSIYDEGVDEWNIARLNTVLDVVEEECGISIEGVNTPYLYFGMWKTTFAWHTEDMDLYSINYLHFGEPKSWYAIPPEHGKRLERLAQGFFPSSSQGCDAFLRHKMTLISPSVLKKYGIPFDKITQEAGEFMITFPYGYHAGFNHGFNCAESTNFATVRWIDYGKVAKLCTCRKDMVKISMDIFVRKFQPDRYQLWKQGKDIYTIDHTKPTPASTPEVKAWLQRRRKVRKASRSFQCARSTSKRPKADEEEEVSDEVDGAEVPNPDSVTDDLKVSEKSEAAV
NALP1 inh – NALP1 inflammasome inhibitors in reconstituted yeast, colorimetric, S. cerevisiae, triplicate retest; hit rate 0.61% among 280,000; S. cerevisiae NALP1/ASC/caspase-1 growth, X-gal OD620, 72 h; inhibition, % at 10 µM; AID 2071, 2009; in the data active = inhibition mostly above about 24%, no sharp cut-off; inactive = mostly below about 32%
NLRP3 yeast inh – NALP3 inflammasome inhibitors in reconstituted yeast, primary screen, luminescence, uHTS | Yeast reconstituted NLRP3/ASC/caspase-1, beta-gal luminescence, 24 h | inhibition, % at 10 µM | hit rate 0.39% among 330,000;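 active = inhibition of 50% or more; inactive = inhibition below 50%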;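 note: plate controls were induced DMSO wells for no effect and uninduced yeast grown without galactose for full effect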
Cmpd fluor yeast – flagged as fluorescent in efflux inhibitor counter-screen. S. cerevisiae AD/pABC3, compound fluorescence, flow cytometry. fluorescence ratio to DMSO, % at 10 µM. AID 588517. shares compounds with Efflux pump mplx. hit rate 4% among 1,700;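 active = fluorescence ratio to DMSO above its plate's cutoff, the plate mean ratio plus 5 SD, cut at about 210% in these data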;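 note: unstained yeast with no Nile Red so the signal is compound autofluorescence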
CaMdr1 efflux inh – inhibitors of Candida albicans Mdr1 efflux, confirmation, flow cytometry, singleplex, Cherry Pick1 set | shares compounds with Efflux pump mplx | S. cerevisiae AD/CaMDR1, Nile Red efflux | inhibition, % at 10 µM | hit rate 1% among 1,700 | AID 588518, 2011; in the data active = inhibition above about 26%;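 note: 0% = DMSO vehicle and 100% = reference inhibitor; higher means more Nile Red retained so more efflux inhibition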
CaCdr2 efflux inh – inhibitors of Candida albicans Cdr2 efflux pump, confirmation, S. cerevisiae AD/CaCDR2, flow cytometry, cherry pick 1, singleplex | shares compounds with Efflux pump mplx | Nile Red retention | Nile Red retention ratio vs DMSO, % at 10 µM | hit rate 4% among 1,700; in the data active = Nile Red retention ratio vs DMSO above about 190%;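 note: higher ratio means more blocking of Cdr2 efflux of the dye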
Cdr1 pump inh – inhibitors of Candida albicans Cdr1 efflux pump, confirmation, S. cerevisiae AD/CaCDR1, flow cytometry, cherry pick 1, singleplex | inhibition, % at 10 µM | Nile Red efflux | hit rate 1% among 1,700 | shares compounds with Efflux pump mplx;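 active = inhibition above the screen-wide mean plus twice its standard deviation, cut at about 32% in these data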
* marks the source's active call; other numbers are inactive results; ? = inconclusive; / = no result given; + = active, no number.

SMILES	Efflux pump mplx	HDAC3 inhib	PolyA inh	JMJD2C inh	NALP1 inh	NLRP3 yeast inh	Cmpd fluor yeast	CaMdr1 efflux inh	CaCdr2 efflux inh	Cdr1 pump inh
Cc1ccc(Cn2nnc3c(=O)[nH]c(C4CCN(S(=O)(=O)c5ccc(F)cc5)CC4)nc32)cc1	0	6	3	3	14	-5	100	0	116	0
NC1=NC[C@H](Cc2ccccc2)N1CCCCC1CCCCC1	1.1*	7	1	-1	/	-3	116	0	121	0
COc1ccc(-c2cc(C(=O)N3CCCC(C(F)(F)F)C3)c3ccccc3n2)cc1OC (centres undefined)	0.4*	/	-18	-6	/	0	105	0	110	0
Cc1ccc(NC(=O)C2CCN(S(=O)(=O)c3ccc4c(c3)CCCC(=O)N4)CC2)c(Br)c1	0	1	7	-8	-22	16	/	/	/	/
NC1=NC[C@H](Cc2ccc(O)cc2)N1CCCCC1CCCCC1	1	8	0	19	/	-5	98	0	+	0
NNc1nc(-c2ccccc2)cc(-c2ccc(Br)cc2)n1	0	-1	-1	5	-2	16	/	/	/	/
C[C@]12c3[nH]c4ccc(Cl)cc4c3CCN1C(=O)[C@@H](CC(=O)NCCc1ccccn1)C[C@@H]2C(=O)N1CCCCC1	0	/	/	/	/	/	/	/	/	/
Cn1cccc1/C=C1\SC(=S)N(NC(=O)c2ccccc2O)C1=O	0	9	6	1	7	14	/	/	/	/
Cc1ccc(CSc2nnc(CCNC(=O)OC(C)(C)C)o2)cc1	0.8*	6	-23	-18	/	29	99	0	95	0
Cn1ccc(NC(=O)c2ccc(Cl)cc2)n1	151*	0	/	-1	/	19	106	0	100	0
O=C(CCCN1C(=O)/C(=C/c2ccccc2Cl)SC1=S)NNC(=O)c1ccc(Cl)cc1	0.6*	-8	-1	-12	/	-13	98	0	100	0
O=C(CN1C(=O)CSc2ccc(S(=O)(=O)N3CCCCC3)cc21)NCc1ccccc1Cl	0	-4	-7	-31	-2	-2	/	/	/	/
Cc1csc(CNc2ncnc3ccc(-c4cccc(Cl)c4)cc23)c1	0	5	/	/	/	27	/	/	/	/
Cc1ccccc1OCC(=O)NCCc1nc2ccccc2[nH]1	15*	10	12	3	21	-2	96	0	95	0
CCc1c(C)nc2ncnn2c1Nc1ccc(C(C)=O)cc1	0	9	1	5	-2	-1	/	/	/	/
O=c1c2ccccc2nnn1Cc1ccc(F)cc1	0	-2	-3	-1	20	5	/	/	/	/
COc1ccccc1NC(=O)c1ccccc1NC(=O)c1cc(Cl)ccc1NC(=O)c1ccco1	0.5*	0	5	10	-1	12	100	0	96	0
